# WRN inhibitor = blocks human WRN helicase; Q14191; AID 651768; Potency, µM (top dose mostly 114 µM), without a hit: top-dose activity change, negative = inhibition, usual class: inhibitors; WRN helicase unwinding, fluorescent forked duplex, kinetic; hit rate 0.46% among 360,000; note: potency is the fitted concentration of half-maximal effect; nearly all actives have a fitted effect of over 55% in size
# Target sequence (Q14191 whole entry, looked up): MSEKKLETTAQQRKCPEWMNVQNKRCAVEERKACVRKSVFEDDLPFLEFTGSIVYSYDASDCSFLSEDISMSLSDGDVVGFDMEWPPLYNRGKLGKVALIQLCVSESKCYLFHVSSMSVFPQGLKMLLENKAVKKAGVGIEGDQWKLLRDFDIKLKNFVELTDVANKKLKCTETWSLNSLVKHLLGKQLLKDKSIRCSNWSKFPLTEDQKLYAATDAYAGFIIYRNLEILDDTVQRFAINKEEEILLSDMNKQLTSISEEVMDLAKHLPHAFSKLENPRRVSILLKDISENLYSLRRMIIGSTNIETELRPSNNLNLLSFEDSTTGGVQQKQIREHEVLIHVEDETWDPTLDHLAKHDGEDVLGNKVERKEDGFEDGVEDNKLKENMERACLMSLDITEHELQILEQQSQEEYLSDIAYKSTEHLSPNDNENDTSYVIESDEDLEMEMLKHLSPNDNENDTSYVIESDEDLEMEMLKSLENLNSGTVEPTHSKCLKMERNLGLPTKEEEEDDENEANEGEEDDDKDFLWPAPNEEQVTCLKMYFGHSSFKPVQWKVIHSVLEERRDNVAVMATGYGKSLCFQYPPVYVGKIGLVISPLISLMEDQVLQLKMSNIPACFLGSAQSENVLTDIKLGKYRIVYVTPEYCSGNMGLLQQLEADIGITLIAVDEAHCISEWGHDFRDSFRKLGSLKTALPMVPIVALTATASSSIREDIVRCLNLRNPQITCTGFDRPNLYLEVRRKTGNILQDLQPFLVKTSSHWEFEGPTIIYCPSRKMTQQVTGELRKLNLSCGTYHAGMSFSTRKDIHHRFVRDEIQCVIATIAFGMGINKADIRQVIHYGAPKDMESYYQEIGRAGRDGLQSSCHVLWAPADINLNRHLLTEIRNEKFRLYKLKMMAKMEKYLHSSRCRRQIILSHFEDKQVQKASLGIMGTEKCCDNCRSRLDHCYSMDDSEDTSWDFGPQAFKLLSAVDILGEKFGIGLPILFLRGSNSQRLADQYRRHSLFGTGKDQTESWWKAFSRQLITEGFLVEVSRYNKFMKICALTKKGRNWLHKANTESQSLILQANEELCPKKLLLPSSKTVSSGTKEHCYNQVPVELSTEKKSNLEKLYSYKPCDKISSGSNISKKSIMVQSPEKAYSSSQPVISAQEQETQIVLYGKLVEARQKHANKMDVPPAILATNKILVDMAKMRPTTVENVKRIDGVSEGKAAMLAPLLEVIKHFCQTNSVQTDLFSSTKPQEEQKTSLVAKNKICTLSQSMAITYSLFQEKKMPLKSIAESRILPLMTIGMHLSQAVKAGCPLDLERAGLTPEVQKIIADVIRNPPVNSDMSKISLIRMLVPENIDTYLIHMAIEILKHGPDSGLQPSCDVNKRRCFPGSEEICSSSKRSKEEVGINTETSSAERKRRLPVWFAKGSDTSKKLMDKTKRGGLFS
#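 Enzyme (20 nM final) and test compound sit together 15 min at room temperature before substrate addition. Substrate is a single-forked duplex oligonucleotide (100 nM) labelled with fluorophore and quencher, with 2 mM ATP; helicase unwinding raises red fluorescence, read kinetically.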
# PI5P4Ka inh = blocks human PI5P4K alpha kinase activity; P48426; PI5P4Kalpha enzyme, ADP-Glo luminescence, 60 min; active compounds read low; max response, %; hit rate 1.2% among 330,000; active = max response of -50% or lower; inconclusive = between -30% and -50%; inactive = -30% or higher; note: value at the top dose of about 77 µM
#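 Single end-point luminescence (ADP-Glo) quantified ADP from PI5P4Kalpha turnover; ATP 5 microM final, 1 h at RT, 0.1% CHAPS and 0.28 mM EGTA in HEPES pH 7.4.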
# Tb PFK inh = blocks T. brucei phosphofructokinase. O15648. T. brucei PFK, ADP-Glo luminescence. Potency, µM (doses to about 57.5 µM), for the others: at the highest dose activity, negative = inhibition, most hits filed as inhibitors. hit rate 0.17% among 330,000;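 note: potency is the fitted concentration of half-maximal effect; 0% = uninhibited 1x PFK enzyme wells and -100% = no-enzyme wells; nearly all actives have a fitted effect of over 60% in size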
#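 ADP-Glo luminescence quantified ADP after 45 min at room temperature, with 1.25 nM T. brucei PFK, 0.1 mM ATP and 0.5 mM fructose-6-phosphate in pH 8.0 TEA buffer. qHTS titrations up to 57 µM; curves classified by quality.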
# Tb PGK inh = inhibitors of T. brucei phosphoglycerate kinase; hit rate 0.043% among 380,000; P07378; AID 602233; PGK/GAPDH coupled, Kinase-Glo luminescence, 60 min; Potency, µM (series often up to 57.5 µM), without a hit: at the highest dose activity change, negative = inhibition, hits mostly inhibitors; note: potency is the fitted concentration of half-maximal effect; nearly all actives have a fitted effect of over 60% in size
#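 Luminescent ATP detection (Kinase-Glo Plus) follows a 60-minute room-temperature incubation, with wells lacking PGK as controls. Buffer: 100 mM TEA (pH 7.6), 5 mM MgCl2, 0.01% Tween-20. Coupling enzyme GAPDH (100 nM final) supplies unstable 1,3-BPG in-well.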
# TDP1 block = blocks human tyrosyl-DNA phosphodiesterase 1; Q9NUW8; hit rate 0.28% among 350,000; Potency, µM (titrated, usually from 130 µM), inactives show at the top dose activity change, negative = inhibition, actives largely listed as inhibitors; recombinant TDP1, AlphaScreen DNA substrate cleavage; note: potency is the fitted concentration of half-maximal effect; nearly all actives have a fitted effect of over 40% in size
#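 E. coli-derived human Tdp1, 1 nM final. Cpd preinc 15 min RT; substrate 15 nM final, 5 min RT; AS bead mix 10 ug/ml final, 10 min RT. Signal loss = tyrosine-FITC cleavage. No-enzyme wells = max signal.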
# FEN1 inh = inhibitors of human flap endonuclease 1; P39748; Recombinant FEN1 flap cleavage, fluorescence, 15 min; Potency, µM (highest dose often 114 µM), for inactives: at the highest dose activity change, negative = inhibition, usual class: inhibitors; hit rate 0.35% among 390,000; AID 588795; note: potency is the fitted concentration of half-maximal effect; nearly all actives have a fitted effect of over 65% in size
#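 Potency values derive from four-parameter Hill fits of normalized qHTS data. The reaction used 10 nM FEN1 preincubated 15 min at room temperature with compound, then 50 nM DNA substrate, read at 0 and 15 min.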
# The depositor's hits bear a star; i = inactive; u = inconclusive; x = no result shown; ! = repeats disagree; [ ] = remark or other dose. Shown are actives, neighbours in structure and some others; about 1.5% of the full set was active somewhere. Unless noted, calls come from the whole dose curve; as a rule, active = well fitted curve in the direction sought with a large enough effect; inconclusive = small, poorly fitted or top-dose-only effect, or another doubt; inactive = no such curve, though single readings can be large; an effect the other way counts as inactive or inconclusive. Unless noted, % is set by controls: 0 for no effect and ±100 for the full control effect.
SMILES,WRN inhibitor,PI5P4Ka inh,Tb PFK inh,Tb PGK inh,TDP1 block,FEN1 inh
Cc1nc2ccc(S(=O)(=O)Nc3ccc(-c4nc5cccnc5s4)cc3)cc2s1,-6%,-24,-1%,0%,7%,u
COC1=C/C(=C/c2c(N)n3cc(C)sc3nc2=O)C=CC1=O,-12%,-81*,u,-1%,5%,-2%
CC1(C)CC(=O)C2=C(C1)Nc1[nH]c(=S)[nH]c(=O)c1C2c1ccccc1 (centres undefined),-8%,-57*,-3%,-1%,6%,0%
COc1ccc(-c2nc(N3CCN(S(=O)(=O)c4ccc(F)cc4)CC3)c3ccccc3n2)cc1,x,x,x,x,-1%,-12%
N#Cc1ccc(N=c2ssnc2Cl)cc1,40µM*!,-91*,u,-10%,2%,u
CC(C)=CCC12Oc3cc(O)ccc3C1(O)Oc1cc(O)c([C@H]3C=C(C)CC(c4ccc(O)cc4O)[C@H]3C(=O)c3ccc(O)cc3O)c(O)c1C2=O (some centres undefined),-26%,-92*,x,2%,x,-33%
C/C(=N\NC(=O)c1cc(O)ccc1O)c1cccc(NC(=O)c2ccc(Cl)cc2)c1,40µM*,-82*,-12%,-6%,-17%,u
O=C(O)C1Cc2ccccc2CN1C(=O)COc1ccc(Br)cc1 (centres undefined),-19%,2,0%,-13%,22µM*,0%
COc1ccc(CCNC(=O)c2c(O)c3cccc4c3n(c2=O)CC4)cc1,3%,-81*,3%,-2%,2%,-8%
COc1ccccc1/C=C1\SC(=S)N(C(C(=O)O)c2ccccc2)C1=O (centres undefined),-5%,5,0%,-1%,1%,-8%
C=C1C=C(C(F)F)n2ncc(C(=O)NCc3ccc(F)cc3)c2N1,x,x,x,x,x,-5%
Cn1c2cc(S(C)=O)sc2c2cnn(Cc3cccc(O)c3)c(=O)c21 (centres undefined),x,x,x,x,1%,x
Cc1cc2c(s1)c1cnn(Cc3cccc(F)c3)c(=O)c1n2C,x,x,x,x,-10%,x
COC(=O)C1=C(C(=O)OC)[C@@H]2N(Cc3ccccc3)c3ccccc3[C@@]23C[C@@H](C(=O)OC)N(S(=O)(=O)c2ccc4c(c2)OCCN4C)C3=N1,x,x,x,x,10%[21 µM],x
CC1(C)CC(=O)C2=C(C1)OC1=C(C(=O)CC(C)(C)C1)C2c1ccc(O)c([N+](=O)[O-])c1,-5%,7,0%,x,2%,-5%
N#Cc1c(-c2cccc(Cl)c2)[nH]c(=S)[nH]c1=O,-3%,-77*,-3%,-4%,x,5%
O=C(COC(=O)c1ccc([N+](=O)[O-])o1)c1ccccc1,-6%,4,0%,4%,4%,-14%
COc1ccc(OC)c(NC(=O)c2noc3c2CCCC3)c1,x,x,x,i,-2%,u
Cc1cc(/C=C2\SC(=S)NC2=O)c(C)n1-c1cccc(O)c1,u,-68*,0%,-8%,5%,-30%
N[C@@H](Cc1cc(I)c(Oc2ccc(O)c(I)c2)c(I)c1)C(=O)O,u,-82*!,u,u,0%,u
COc1ccc(C2=NOC(C(=O)NCc3ccccn3)C2)cc1 (centres undefined),6%,u,-1%,-3%,2%,1%
Cc1c(Br)c(O)c(Br)c(O)c1/C=N/n1c(-c2ccccc2)n[nH]c1=S,45µM*,-83*,-12%,-22%,x,35µM*
Cc1csc2nc3cc(C(N)=O)ccc3c(=O)n12,1%,-8,-2%,-5%,2%,-4%
CCN(CC)CCOc1ccc(Br)cc1,-4%,x,8%,x,-3%,-5%
COCCN(C(=O)COC(=O)Cc1coc2cc(C)ccc12)c1c(N)n(Cc2ccccc2)c(=O)[nH]c1=O,u,u,-15%,-3%,28µM*,-11%
SMILES,WRN inhibitor,PI5P4Ka inh,Tb PFK inh,Tb PGK inh,TDP1 block,FEN1 inh
C=CCN(c1ccccc1)S(=O)(=O)c1cccc(C(=O)NNC(=O)c2ccccc2O)c1,-24%,-56*,-13%,i,x,0%
O=C(COC(=O)c1cccc(Cl)c1)Nc1cccc(S(=O)(=O)NC2=NCCC2)c1,-1%,-1,0%,-9%,1%,-10%
CCCC(=O)Nc1sc(-c2ccccc2)c(-c2ccccc2)c1C(=O)O,-8%,-10,x,-6%,x,-14%
Cc1ccc(/C=C/C(=O)O)cc1S(=O)(=O)N1CCCc2ccccc21,-5%,-90*,1%,3%,5%,19%
O=C(Nc1ccc2oc(-c3ccncc3)nc2c1)c1ccc(F)cc1,-28%,-6,-4%,-4%,79µM*,16%
CCCCN(CC)CCNC(=O)c1cc2c(=O)n(C)c3ccccc3c2s1,27%,4,0%,-4%,x,u

# Source: PubChem BioAssay (National Center for Advancing Translational Sciences (NCATS))
